Measurements from PubChem BioAssay (NCI).
Where “and” joins values, the source holds several entries; their conditions need not be identical. Equal values may be shown once. The panel holds about 83,000 compounds, 20% with a hit somewhere; the sample as a whole holds those more often.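 Cell lines were cultured in 96-well plates, exposed to a single compound concentration, and assessed for percent growth 48 hours later.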 Calls of active or inactive are those of the source. Rule for the calls: active = growth percent below 10; inactive = the rest.

Legend:
Test in all cases: NCI-60 one-dose screen, 48 h (100 = growth as untreated, 0 = no growth, -100 = all killed)
Settings in all cases: 10 µM unless noted
DU-145 prostate = test system: DU-145 prostate
K-562 leukemia = test system: K-562 leukemia
MALME-3M melanoma = test system: MALME-3M melanoma
MDA-MB-231 breast = test system: MDA-MB-231 breast
RXF 393 renal = test system: RXF 393 renal
SF-268 CNS = test system: SF-268 CNS
SF-295 CNS = test system: SF-295 CNS
SF-539 CNS = test system: SF-539 CNS
UACC-257 melanoma = test system: UACC-257 melanoma
M14 melanoma = test system: M14 melanoma

| Compound | growth (DU-145 prostate) | growth (K-562 leukemia) | growth (MALME-3M melanoma) | growth (MDA-MB-231 breast) | growth (RXF 393 renal) | growth (SF-268 CNS) | growth (SF-295 CNS) | growth (SF-539 CNS) | growth (UACC-257 melanoma) | growth (M14 melanoma) |
| --- | --- | --- | --- | --- | --- | --- | --- | --- | --- | --- |
| CCOP(=O)(OCC)/C(C#N)=C/c1c(C)[nH]c2ccccc12 | 107% (inactive) | 94.6% (inactive) | 105% (inactive) | 90.4% (inactive) | 108% (inactive) | 102% (inactive) | 95.1% (inactive) | 99% (inactive) | 92.6% (inactive) | 92.4% (inactive) |
| O=C1CCC(=O)N1CC1CC2CCC1C2 (configuration not stated) | 127% (inactive) and 98.7% (inactive) | 71.2% (inactive) and 94.1% (inactive) | 98.1% (inactive) and 87.7% (inactive) | 98.8% (inactive) | 105% (inactive) and 106% (inactive) | 100% (inactive) and 95.2% (inactive) | 83.4% (inactive) and 90.2% (inactive) | 101% (inactive) and 87.8% (inactive) | 104% (inactive) and 83.5% (inactive) | 103% (inactive) and 95.6% (inactive) |
| Nc1ccc(Cl)c(S(=O)(=O)O)c1 | 105% (inactive) | 104% (inactive) | 112% (inactive) | 111% (inactive) | 95.1% (inactive) | 102% (inactive) | 112% (inactive) | 94.3% (inactive) | 98.8% (inactive) | 98.9% (inactive) |
| COc1cc(NCCCCCCCNC(C)C)c2nccc(C)c2c1 | 102% (inactive) and 91.4% (inactive) | 54.8% (inactive) and 7.58% (active) | 94.6% (inactive) and 42.1% (inactive) | 68% (inactive) and 62.9% (inactive) | 81.4% (inactive) and 107% (inactive) | 93.2% (inactive) and 82.1% (inactive) | 71.8% (inactive) | 91.5% (inactive) and 73.1% (inactive) | 107% (inactive) and 89.7% (inactive) | 82.8% (inactive) and 68% (inactive) |
| O=[N+]([O-])c1ccc(NC2CCCCC2)nc1 | 96.7% (inactive) and 119% (inactive) | 108% (inactive) and 104% (inactive) | 118% (inactive) | 95.4% (inactive) and 114% (inactive) | 126% (inactive) and 103% (inactive) | 110% (inactive) and 112% (inactive) | 103% (inactive) and 102% (inactive) | 99.6% (inactive) and 110% (inactive) | 107% (inactive) and 106% (inactive) | 105% (inactive) and 109% (inactive) |
| O=C(O)COc1ccccc1F | 108% (inactive) | 92.5% (inactive) | 108% (inactive) | 115% (inactive) | 92.3% (inactive) | 107% (inactive) | 106% (inactive) | 97.4% (inactive) | 115% (inactive) | 103% (inactive) |
| Nc1[nH][nH]c(=O)c1N=Nc1ccccc1 | 109% (inactive) and 111% (inactive) | 137% (inactive) and 92.5% (inactive) | 128% (inactive) and 115% (inactive) | 93.8% (inactive) and 119% (inactive) | 123% (inactive) and 107% (inactive) | 103% (inactive) and 114% (inactive) | 111% (inactive) and 114% (inactive) | 102% (inactive) and 106% (inactive) | 109% (inactive) | 102% (inactive) and 112% (inactive) |
| COC(=O)c1cc(C(=O)OC)cc([N+](=O)[O-])c1 | 113% (inactive) | 99.7% (inactive) | 113% (inactive) | 112% (inactive) | 118% (inactive) | 108% (inactive) | 111% (inactive) | 97.4% (inactive) | 82.7% (inactive) | 106% (inactive) |
| CNc1ccc(O)cc1 | 121% (inactive) and 113% (inactive) | 104% (inactive) and 118% (inactive) | 110% (inactive) and 107% (inactive) | 104% (inactive) and 98.9% (inactive) | 95.6% (inactive) and 114% (inactive) | 121% (inactive) and 113% (inactive) | 101% (inactive) | 104% (inactive) and 107% (inactive) | 91.5% (inactive) and 115% (inactive) | 118% (inactive) and 113% (inactive) |
| CC1OS(=O)OC1C (configuration not stated) | 113% (inactive) and 102% (inactive) | 82.6% (inactive) and 110% (inactive) | 107% (inactive) and 91% (inactive) | 109% (inactive) | 99.4% (inactive) and 104% (inactive) | 110% (inactive) | 100% (inactive) | 97.4% (inactive) and 99.1% (inactive) | 99.8% (inactive) and 94.2% (inactive) | 99.1% (inactive) and 102% (inactive) |
| OCCS | 104% (inactive) | 91.4% (inactive) | 101% (inactive) | 99.3% (inactive) | 110% (inactive) | 99.5% (inactive) | 101% (inactive) | 100% (inactive) | 90.9% (inactive) | 97.6% (inactive) |
| CC(C)(C)OC(=O)c1ccc(NCc2cc(O)ccc2O)cc1 | 57% (inactive) | 3.17% (active) | -40.2% (active) | -38.2% (active) | -68.3% (active) | 16.5% (inactive) | 78.4% (inactive) | -70.1% (active) | -6.29% (active) | 44.5% (inactive) |
| Nc1ccccc1SC1CC(=O)N(c2ccc(I)cc2)C1=O (configuration not stated) | 92.7% (inactive) | 82.9% (inactive) | 75.6% (inactive) | 91% (inactive) | 115% (inactive) | 84.1% (inactive) | 93.8% (inactive) | 89.6% (inactive) | 89.2% (inactive) | 88% (inactive) |
| Nc1ccc2ccc(NS(=O)(=O)N3CCCCC3)cc2c1 | 12.7% (inactive) | 8.04% (active) | 45.3% (inactive) | 11.8% (inactive) | 51.4% (inactive) | 32.3% (inactive) | 15.1% (inactive) | -21.7% (active) | 87.7% (inactive) | 11.2% (inactive) |
| NCCCCCC(=O)O | 124% (inactive) [middle of 4 runs] | 112% (inactive) [middle of 4 runs] | – | 112% (inactive) and 105% (inactive) and 109% (inactive) | 110% (inactive) and 113% (inactive) and 127% (inactive) | – | 104% (inactive) [middle of 4 runs] | 101% (inactive) [middle of 4 runs] | 102% (inactive) and 96.4% (inactive) and 105% (inactive) | – |
| CCCCOC1NC(=O)NC(=O)C1(F)C(=O)OCC (configuration not stated) | 73% (inactive) and 51.5% (inactive) | 88.1% (inactive) and 57.4% (inactive) | 65.7% (inactive) and 65.1% (inactive) | 92.8% (inactive) and 75% (inactive) | 98.1% (inactive) and 82.7% (inactive) | 98.8% (inactive) and 83.1% (inactive) | 94.1% (inactive) and 93.7% (inactive) | 11.3% (inactive) and 5.65% (active) | 77.2% (inactive) | 71.4% (inactive) and 71.3% (inactive) |
| CCOP(C)(=O)/C(Cc1ccc(OC)c(OC)c1)=N\O (configuration not stated) | 116% (inactive) | 101% (inactive) | 98.5% (inactive) | 109% (inactive) | 113% (inactive) | 102% (inactive) | 100% (inactive) | 100% (inactive) | 113% (inactive) | 108% (inactive) |
| CC(NC(=O)CCl)c1ccccc1 (configuration not stated) | 103% (inactive) | 109% (inactive) | 99.4% (inactive) | 111% (inactive) | 98.7% (inactive) | 98.3% (inactive) | 102% (inactive) | 104% (inactive) | 100% (inactive) | 93.8% (inactive) |
| CC(=O)c1cccc(OC(=O)c2ccccc2)c1 | 114% (inactive) | 92% (inactive) | 110% (inactive) | 102% (inactive) | 117% (inactive) | 106% (inactive) | 124% (inactive) | 109% (inactive) | 101% (inactive) | 93.1% (inactive) |
| CCc1ccccc1-n1[nH]c(C)c(C=N)c1=O | 118% (inactive) | 96.5% (inactive) | 94.4% (inactive) | 106% (inactive) | 103% (inactive) | 114% (inactive) | 99.3% (inactive) | 100% (inactive) | 116% (inactive) | 109% (inactive) |
| COc1ccccc1OCC(O)CO (configuration not stated) | 115% (inactive) and 123% (inactive) | 118% (inactive) and 87.4% (inactive) | 110% (inactive) and 105% (inactive) | 114% (inactive) and 111% (inactive) | 110% (inactive) and 111% (inactive) | 100% (inactive) and 114% (inactive) | 3.64% (active) and 96.5% (inactive) | 92.3% (inactive) and 121% (inactive) | 102% (inactive) and 105% (inactive) | 104% (inactive) and 106% (inactive) |
